In PubChem BioAssay (NCI):
This is part of a sample that, as a whole, favours compounds with a hit. Of some 79,000 tested, about 15% had one in any assay. Calls of active or inactive are those of the source. Rule as the data show it: active = growth inhibition above about 70%; inactive = the rest.

What was measured:
[1] = NCI Yeast Anticancer Drug Screen. Data for the rad52 strain (AID 147);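 also: 0% = growth of vehicle-treated control cultures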; conditions: S. cerevisiae rad52 mutant growth inhibition, stronger effect = higher value
Method in brief: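 Compounds are applied to a genetically defined yeast strain lacking normal DNA damage repair, and inhibition of growth is expressed relative to cultures given vehicle only.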

[2] = NCI Yeast Anticancer Drug Screen. Data for the rad50EPP+ strain (AID 151);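 also: 0% = growth of vehicle-treated control cultures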; conditions: S. cerevisiae rad50 mutant strain, stronger effect = higher value
Method in brief: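 Compounds were applied to the rad50EPP+ yeast strain, which bears a defined DNA repair alteration, and growth inhibition was determined relative to vehicle-treated cultures.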

[3] = NCI Yeast Anticancer Drug Screen. Data for the mgt1 strain (AID 153); conditions: S. cerevisiae mgt1 mutant growth inhibition, stronger effect = higher value
Method in brief: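 Strain: mgt1 yeast, one of a set carrying defined DNA damage repair or cell cycle control alterations. Compound-treated growth compared with vehicle.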

[4] = NCI Yeast Anticancer Drug Screen. Data for the rad50 strain (AID 155);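 also: 0% = growth of vehicle-only cultures of the same strain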; conditions: S. cerevisiae rad50 strain growth inhibition, stronger effect = higher value
Method in brief: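 Yeast carrying a defined DNA repair defect were exposed to test compounds, and growth was compared with vehicle-treated controls to give percent inhibition.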

[5] = NCI Yeast Anticancer Drug Screen. Data for the mec2-1 strain (AID 157); conditions: S. cerevisiae mec2-1 strain, stronger effect = higher value
Method in brief: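 Strain: mec2-1 (DNA repair/cell cycle alteration). Compound exposure, then growth measured; inhibition expressed relative to vehicle.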

[6] = NCI Yeast Anticancer Drug Screen. Data for the rad14 strain (AID 159);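 also: 0% = growth of vehicle-treated control cultures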; conditions: S. cerevisiae rad14 strain growth inhibition, stronger effect = higher value
Method in brief: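 Yeast cells carrying a defined DNA-repair defect were exposed to compounds, and growth inhibition was calculated relative to vehicle-treated control cultures.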

[7] = NCI Yeast Anticancer Drug Screen. Data for the sgs1 mgt1 strain (AID 161);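 also: 0% = growth of cultures given vehicle only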; conditions: S. cerevisiae sgs1 mgt1 strain, stronger effect = higher value
Method in brief: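 Test agents were incubated with a DNA-repair-mutant yeast strain. Growth was then read and compared against vehicle-treated controls.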

[8] = NCI Yeast Anticancer Drug Screen. Data for the cln2 rad14 strain (AID 165);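 also: 0% = growth equal to vehicle treated cultures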; conditions: S. cerevisiae cln2 rad14 strain, stronger effect = higher value
Method in brief: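 Compounds are applied to the cln2 rad14 yeast strain, and growth is then compared with that of vehicle-treated cultures to give inhibition.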

[9] = NCI Yeast Anticancer Drug Screen. Data for the bub3 strain (AID 167); conditions: S. cerevisiae bub3 mutant strain, stronger effect = higher value
Method in brief: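 Compounds were applied to a genetically altered yeast strain carrying a cell-cycle control defect. Growth inhibition was scored against vehicle-treated controls.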

[10] = NCI Yeast Anticancer Drug Screen. Data for the wt2 strain (AID 169);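 also: 0% = growth of vehicle-treated yeast cultures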; conditions: S. cerevisiae wt2 strain growth inhibition, stronger effect = higher value
Method in brief: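 This strain belongs to a panel of yeast strains with defined genetic alterations in DNA damage repair or cell cycle control. Compounds are applied, and growth inhibition is measured against vehicle-treated cultures.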

[11] = NCI Yeast Anticancer Drug Screen. Data for the mlh1 strain (AID 171);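 also: 0% = growth of vehicle-treated control cultures of the same strain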; conditions: S. cerevisiae mlh1 strain growth inhibition, stronger effect = higher value
Method in brief: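 Growth of the mutant yeast strain after compound exposure, expressed as inhibition relative to vehicle-only controls.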

[12] = NCI Yeast Anticancer Drug Screen. Data for the sgs1 strain (AID 173);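 also: 0% = growth of vehicle-only control cultures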; conditions: S. cerevisiae sgs1 mutant, stronger effect = higher value
Method in brief: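 Growth of a yeast strain bearing a defined genetic alteration is measured after compound treatment. Inhibition is expressed relative to vehicle-only controls.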

[13] = NCI Yeast Anticancer Drug Screen. Data for the mlh1 rad18 strain (AID 175); conditions: S. cerevisiae mlh1 rad18 strain growth inhibition, stronger effect = higher value
Method in brief: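 Read-out is yeast growth inhibition, calculated against vehicle-only controls. The compound was applied to a strain engineered with DNA damage repair alterations.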

[14] = NCI Yeast Anticancer Drug Screen. Data for the rad18 strain (AID 177); conditions: S. cerevisiae rad18 mutant growth inhibition, stronger effect = higher value
Method in brief: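 Growth of the mutant yeast strain after compound exposure, normalised to vehicle-only cultures.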

[15] = at 5.0 µM (retest, dose inferred, filed as 0.5)
[16] = at 50.0 µM (retest, dose inferred, filed as 5.0)

Measured: growth inhibition

CC(C)c1ccc(NC(=S)NC(=O)c2ccccc2)cc1
active: [9]; at 11.0 µM 78% | [9]; at 33.0 µM 86% | [9]; [16] 87% | [9]; at 50.0 µM 76% | [9]; at 100.0 µM 80%
inactive: [1]; at 1.2 µM -32% | [1]; at 3.7 µM -30% | [1]; at 11.0 µM -19% | [1]; at 33.0 µM 12% | [1]; at 100.0 µM 26% | [2]; at 1.2 µM -2% | [2]; at 3.7 µM 4% | [2]; at 11.0 µM 47% | [2]; at 33.0 µM 53% | [2]; at 100.0 µM 58% | [3]; at 1.2 µM -27% | [3]; at 3.7 µM -23% | [3]; at 11.0 µM 27% | [3]; at 33.0 µM 52% | [3]; at 100.0 µM 47% | [4]; at 1.2 µM -27% | [4]; at 3.7 µM -19% | [4]; [15] 10% | [4]; at 11.0 µM 1% | [4]; at 33.0 µM 31% | [4]; [16] 31% | [4]; at 50.0 µM 52% | [4]; at 100.0 µM 39% | [5]; at 1.2 µM -35% | [5]; at 3.7 µM -19% | [5]; [15] 0% | [5]; at 11.0 µM 4% | [5]; at 33.0 µM 23% | [5]; [16] 40% | [5]; at 50.0 µM 42% | [5]; at 100.0 µM 38% | [6]; at 1.2 µM -19% | [6]; at 3.7 µM 0% | [6]; at 11.0 µM -3% | [6]; at 33.0 µM 42% | [6]; at 100.0 µM 30% | [7]; [15] 2% | [7]; [16] 69% | [7]; at 50.0 µM 66.6% | [8]; [15] 17% | [8]; [16] 64% | [8]; at 50.0 µM 40.9% | [9]; at 1.2 µM 3% | [9]; at 3.7 µM 41% | [9]; [15] 42% | [10]; at 1.2 µM -25% | [10]; at 3.7 µM -26% | [10]; at 11.0 µM -6% | [10]; at 33.0 µM 46% | [10]; at 100.0 µM 37% | [11]; at 1.2 µM -11% | [11]; at 3.7 µM 2% | [11]; at 11.0 µM 29% | [11]; at 33.0 µM 60% | [11]; at 100.0 µM 56% | [12]; at 1.2 µM -23% | [12]; at 3.7 µM -16% | [12]; at 11.0 µM 15% | [12]; at 33.0 µM 50% | [12]; at 100.0 µM 55% | [13]; [15] 5% | [13]; [16] 59% | [13]; at 50.0 µM 34% | [14]; at 1.2 µM -28% | [14]; at 3.7 µM -28% | [14]; at 11.0 µM -17% | [14]; at 33.0 µM 3% | [14]; at 100.0 µM 26%
